Out of some 390,000 compounds screened, about 2,600 (0.67%) were called active. The entries come from a sample that favours actives as a whole. Unmarked numbers belong to inactive results.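 How the source made its calls: active means mean inhibition of replicates at least 50% and at least half of replicates each reaching 50%; inconclusive means half or more replicates reach 50% but mean below 50%; inactive means the rest.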

The target of the test is Transforming acidic coiled-coil-containing protein 3 (Homo sapiens) (UniProt Q9Y6A5). As to the kind of experiment: inhibitors of ARNT PAS-B binding to TACC3 – biochemical, AlphaScreen, single concentration, primary screen (AID 623870).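 Further: 0% = complete ARNT plus TACC3 wells and 100% = ARNT alone without TACC3.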 The conditions noted are these: AlphaScreen His-ARNT PAS-B/GST-TACC3 binding, luminescence; at 9.99 µM; active compounds read high; TACC3 fragment carries E629A point mutation.
On to `C[C@@H]1CN([C@@H](C)CO)C(=O)c2cc(NC(=O)Cc3ccccc3)ccc2O[C@@H](C)CCCCO[C@H]1CN(C)C(=O)Nc1cccc2ccccc12`, for which the inhibition was 1%. The figure for `O=C(C1CCCC1)N1[C@H](CO)[C@@H]2c3ccccc3N(S(=O)(=O)c3ccccc3)C[C@@H]21` is -1.74%; for `O=C1O[C@@H](c2ccccc2)[C@@H](c2ccccc2)N2[C@@H](c3ccccc3OCCO)[C@]3(C(=O)Nc4ccccc43)[C@@H](C(=O)N3CCCCCCC3)[C@H]12` it is 29.4%; for `CC(C)NC(=O)N1[C@@H]2c3ccc(-c4ccc(F)cc4)c(=O)n3C[C@@H]2[C@@H](CO)[C@@H]1C(=O)N1CCOCC1` it is 17.2%. The figure for `CC(=O)Nc1ccc2c(c1)C(=O)N(C)[C@H]1CC[C@@H](CC(=O)NCC3CC3)O[C@H]1CO2` is -14.7%. For `O=[N+]([O-])c1cc(Cl)cc(/C=N/NC(=S)Nc2cc(S(=O)(=O)N3CCOCC3)ccc2Cl)c1O`, the inhibition was 41.4%. Turning to `CCOC(=O)C1=C(O)/C(=C/c2cc(C)n(-c3ccccc3)c2C)N=C1C`, the inhibition was 27.3% (active). The value for `CC(C)NC(=O)Nc1ccc2c(c1)CC(=O)N([C@@H](C)CO)C[C@@H](C)[C@H](CN(C)CC1CC1)O2` was -5.56%; that for `Nc1nonc1-n1nnc(C(=O)N/N=C/c2cc(Br)ccc2O)c1CSC1=NCCS1` was 17.4%.

Take `O=C(NC[C@@H]1[C@@H](c2ccccc2)[C@@H](CO)N1Cc1ccccn1)C1CCC1`: the inhibition is 23.8% (active). For the compound `O=C(Nc1cc(F)ccc1F)N1CCCCN2[C@H](C1)[C@H](c1ccc(-c3cccnc3)cc1)[C@@H]2CO`, the inhibition was -4.21%. As for `C[C@H]1CN([C@@H](C)CO)C(=O)Cc2cc(NC(=O)Nc3ccc(F)cc3)ccc2O[C@H]1CN(C)S(=O)(=O)c1ccc(F)cc1`, the inhibition was -0.385%. The figure for `C/C(=N/N1CCN(Cc2cccc3ccccc23)CC1)c1cccnc1` is 3.31%. Consider `O=c1nc2s/c(=C\c3ccco3)c(=O)n2nc1Cc1ccccc1`, for which the inhibition is 67.7% (active). The figure for `O=C1CSC(=S)N1/N=C/c1ccc(O)c([N+](=O)[O-])c1` is 12.1%; for `C[C@@H]1CN([C@@H](C)CO)C(=O)c2cc(NC(=O)C3CCCCC3)ccc2O[C@@H]1CN(C)S(=O)(=O)c1ccc(F)cc1` it is -1.9%.

As for `CCCn1nc(C(=O)OCc2nc(N)nc(Nc3ccccc3C)n2)c2ccccc2c1=O`, the inhibition was 10.3%. Regarding `Cc1ccc(S(=O)(=O)Nc2ccc3c(c2)C(=O)N([C@H](C)CO)C[C@H](C)[C@H](CN(C)S(C)(=O)=O)O3)cc1`, the inhibition was -7.55%.

`NS(=O)(=O)c1ccc(CNC(=O)c2cnccn2)cc1`: the inhibition was 6.45%. For the compound `O=C(c1cccs1)N(C(=O)c1cccs1)c1ccccn1`, the inhibition is 0.575%.

Take `C[C@H](CO)N1C[C@H](C)[C@@H](CN(C)C)OCCCC[C@H](C)Oc2ccc(NC(=O)C3CCCCC3)cc2C1=O`: the inhibition was -2.97%. The value for `Cc1ncc(CO)c(/C=N/NC(=O)c2cccc(S(=O)(=O)N3CCCC3)c2)c1O` was 75.9% (active); that for `C[C@H](CO)N1C[C@H](C)[C@@H](CN(C)Cc2ccncc2)Oc2ncc(C#CC3CC3)cc2C1=O` was -1.14%. For the compound `C[C@@H]1CN([C@H](C)CO)C(=O)Cc2cc(NC(=O)CCCN(C)C)ccc2O[C@H]1CN(C)CC1CCCCC1`, the inhibition is 0.403%.

`CCCN(C)C[C@@H]1Oc2cc(-c3ccc(C)cc3)ccc2S(=O)(=O)N([C@@H](C)CO)C[C@H]1C`: the inhibition was 3.53%. For `COc1ccc(C#Cc2cnc3c(c2)C(=O)N([C@H](C)CO)C[C@H](C)[C@H](CN(C)C(=O)CC2CC2)O3)cc1`, the inhibition was 3.95%.

For `Nc1nnnn1/N=C/c1cccc(Br)c1`, the inhibition is 3.65%. Take `Cc1ccsc1/C=N/n1c(=S)[nH]nc(C)c1=O`: the inhibition was 65.9% (active). The value for `Cc1ccsc1/C=N/NC(=O)Cc1cc(=O)[nH][nH]1` was 1.12%; that for `Cc1ccc(S(=O)(=O)N2CCCC2CO)cc1` (centres undefined) was -6.07%; that for `CN(C)Cc1cn(CC[C@H]2CC[C@@H](NS(=O)(=O)c3ccccc3)[C@H](CO)O2)nn1` was -3.27%.

As for `Cc1noc(C)c1NC(=O)Nc1ccc2c(c1)CC(=O)N([C@@H](C)CO)C[C@@H](C)[C@H](CN(C)Cc1ccc(Oc3ccccc3)cc1)O2`, the inhibition was 15.6%. The value for `Cc1ccc(S(=O)(=O)n2oc(=O)c(C3CCCCC3)c2N)cc1` was 64.1% (active); that for `CC(C)OC(=O)N(C)C[C@@H]1OCc2ccccc2-c2c(n(C)c3ccccc23)C(=O)N([C@H](C)CO)C[C@H]1C` was 5.73%; that for `O=C(C[C@@H]1CC[C@@H]2[C@H](COC[C@@H](O)CN2Cc2ccc(Cl)cc2)O1)NCc1ccccc1Cl` was 1.65%. The figure for `Oc1ccc(N=Nc2nccs2)c(O)c1` is 80.9% (active); for `CC(C)CC#Cc1ccc2c(c1)O[C@H](CN(C)C(=O)c1cccnc1)[C@@H](C)CN([C@H](C)CO)S2(=O)=O` it is -3.52%.

With `C[C@@H]1CN([C@H](C)CO)S(=O)(=O)c2ccc(-c3ccncc3)cc2O[C@@H]1CN(C)C(=O)CN(C)C`, the inhibition is 12%. The value for `N#C[C@@H]1[C@@H](c2ccc(-c3cccnc3)cc2)[C@H](CO)N1C(=O)Nc1ccc(F)cc1` was -8.19%; that for `Cc1nc2ccccc2nc1N/N=C/c1ccc(O)cc1O` was 69.6% (active). On to `O=C(O)c1ccc(/C=N/Nc2nc(N3CCCCC3)nc(N3CCCCC3)n2)cc1`, for which the inhibition is 45% (active). The value for `O=C(C[C@@H]1C[C@@H]2c3cc(NC(=O)C4CCC4)ccc3O[C@@H]2[C@@H](CO)O1)NCc1ccccc1` was -8.97%; that for `Cn1c(N)c(C(=O)COC(=O)c2cnc(Cl)c(Cl)c2)c(=O)n(C)c1=O` was 45.8% (active); that for `CCCC(=O)Nc1ccc2c(c1)OC[C@H](C)N(C(=O)C1CCCC1)C[C@@H](C)[C@H](OC)CN(C)C2=O` was -5.43%. Consider `C[C@@H]1CN([C@H](C)CO)C(=O)Cc2cc(NC(=O)Nc3cccc4ccccc34)ccc2O[C@@H]1CN(C)Cc1ccc(C(F)(F)F)cc1`, for which the inhibition is 0.147%. With `COc1ccc(S(=O)(=O)N2CCOCC2)c(C)c1C`, the inhibition was -0.167%.

In the case of `O=C(NCCCn1ccnc1)c1cc(Br)c(Br)s1`, the inhibition is 15.4%. `CC(C)NC(=O)Nc1cccc2c1O[C@H](CN(C)S(=O)(=O)c1ccccc1)[C@@H](C)CN([C@@H](C)CO)C2=O`: the inhibition is -11.5%. For the compound `O=C(Nc1nnc(-c2ccco2)o1)c1ccc(S(=O)(=O)N2CCOCC2)cc1`, the inhibition was 79.1% (active).
